Measurements taken from PubChem BioAssay (NCI).
This is part of a sample that, as a whole, favours compounds with a hit. Of some 83,000 tested, about 20% had one in any assay.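 Testing used 96-well plates and a 48-hour single-concentration exposure. Example: -40 means 40% of the starting cells died.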 Unmarked numbers belong to inactive results. Activity calls are given as the source filed them. How the source made its calls: active means growth percent below 10; inactive means the rest.

What was measured:
Test in all cases: NCI-60 one-dose screen, 48 h (100 = growth as untreated, 0 = no growth, -100 = all killed)
Conditions in all cases: 10 µM
[1] = test system: DU-145 prostate
[2] = test system: K-562 leukemia
[3] = test system: MALME-3M melanoma
[4] = test system: MDA-MB-231 breast
[5] = test system: SF-268 CNS
[6] = test system: SF-295 CNS
[7] = test system: SF-539 CNS
[8] = test system: UACC-257 melanoma
[9] = test system: M14 melanoma
[10] = test system: HCT-15 colon
[11] = test system: HT29 colon
[12] = test system: SNB-75 CNS
[13] = test system: SNB-19 CNS
[14] = test system: U251 CNS
[15] = test system: PC-3 prostate
[16] = test system: SK-MEL-5 melanoma
[17] = test system: UACC-62 melanoma
[18] = test system: LOX IMVI melanoma
[19] = test system: SK-MEL-28 melanoma

Row | SMILES | growth [1] | growth [2] | growth [3] | growth [4] | growth [5] | growth [6] | growth [7] | growth [8] | growth [9] | growth [10] | growth [11] | growth [12] | growth [13] | growth [14] | growth [15] | growth [16] | growth [17] | growth [18] | growth [19]
1 | CCOP(=O)(OCC)O[C@H]1CC[C@]2(C)[C@H]3CC[C@@H]4[C@@H]([C@](C)(O)CCC=C(C)C)CC[C@@]4(C)[C@]3(C)CC[C@H]2C1(C)C | 41.4% | 13% | 40.3% | 13.9% | 45.9% | 32.1% | 42.7% | 9.27% (active) | 29% | 10.7% | -50.2% (active) | 51.4% | 45.4% | 12.8% | 19.8% | -84.2% (active) | 43.5% | -100% (active) | 
2 | C#CCNC(=O)CCC(=O)OC[C@]12CC[C@@H](C(=C)C)[C@@H]1C1CC[C@@H]3[C@@]4(C)CCCNC(C)(C)[C@@H]4CC[C@@]3(C)[C@]1(C)CC2 (stereo partly drawn) | 17.8% | 3.14% (active) | -93.6% (active) | -47.9% (active) | 42.8% | -85.5% (active) | -99.3% (active) | -78.4% (active) | -80.4% (active) | -64.9% (active) | -68.1% (active) | 98.8% | 34% | -74.2% (active) | -20.3% (active) | -100% (active) | -42.8% (active) | -100% (active) | -98.5% (active)
3 | O=c1c2ccccc2nc(COc2ccccc2)n1/N=C/c1ccc(N2CCCC2)cc1 | 94.7% | 73.4% | 115% | 89.2% | 115% | 94.2% | 93.6% | 108% | 101% | 82.8% | 79.9% | 108% | 89.5% | 105% | 80.3% | 62.4% | 61.6% | 86.6% | 100%
4 | CCCn1c(=O)c2[nH]c(-c3ccc(OCc4nc5ccc(C)cc5[nH]4)cc3)nc2n(CCC)c1=O | 61.8% | 28.3% | -69% (active) | -50.7% (active) | 66.4% | 12.6% | -84.2% (active) | 65.5% | 59.7% | 23.5% | 38.7% | -38.1% (active) | 34% | 6.38% (active) | 39.2% | 12.8% | 2.25% (active) | -20.3% (active) | 39.9%
5 | N#Cc1ccc(-c2nn(-c3ccc(C(=O)O)cc3)cc2CNc2cccc(Br)c2)cc1 | 76.8% | 46.3% | 95.6% | 89.4% | 51.7% | 42.5% | 38.6% | 65.7% | 37.2% | 35.5% | 50.7% | 101% | 51.7% | 37% | 40.1% | 24.1% | 41.8% | 13.2% | 35.6%
6 | COc1ccc(-c2cc(C(=O)N=Nc3c(O)[nH]c4ccccc34)c3ccccc3n2)cc1 | -92.8% (active) | 25.7% | -54.6% (active) | -58.8% (active) | -0.0948% (active) | 4.82% (active) | -76% (active) | 47.8% | 11.1% | -83.1% (active) | -15.1% (active) | 53.7% | -38.8% (active) | -67.6% (active) | 2.92% (active) | 47.3% | 39.5% | -73.6% (active) | -41% (active)
7 | CC(=O)C1=C(C)NC(SCC(=O)Nc2ccc(S(=O)(=O)Nc3cc(C)on3)cc2)=NC1c1ccccc1 (stereo not drawn) | 109% | 104% | 100% | 110% | 107% | 106% | 101% | 103% | 108% | 96.3% | 110% | 102% | 102% | 103% | 109% | 101% | 97.1% | 92.8% | 110%
8 | CC(=O)Nc1ccc(-c2cn(-c3cccc(C(=O)Nc4ccc(Cl)c(C(F)(F)F)c4)c3)nn2)cn1 | 3.54% (active) | 4.92% (active) | -89.6% (active) | -87% (active) | 6.74% (active) | -64.2% (active) | -97.4% (active) | -21.8% (active) | -49.1% (active) | -57.8% (active) | -50.3% (active) | 88% | -35.3% (active) | -59.5% (active) | 1.58% (active) | 38.5% | -62.4% (active) | -90.8% (active) | -80.6% (active)
9 | CN1CCN(c2ccc(C(=O)/C=C/c3cc(C(F)(F)F)ccc3Cl)cc2)CC1 | -62.5% (active) | 2.76% (active) | -95.4% (active) | -95.1% (active) | 1.69% (active) | -89.3% (active) | -100% (active) | -79.7% (active) | -84.9% (active) | -86.4% (active) | 0.637% (active) | 42.9% | -99.2% (active) | -74.5% (active) | -40.3% (active) | -90.6% (active) | -79.9% (active) | -100% (active) | -97.6% (active)
10 | Cc1ccc(-c2nc(Nc3ccc(C)c(S(N)(=O)=O)c3)c3ccccc3n2)cc1 | 35% | 5.02% (active) | 92.4% | 96.5% | 96.1% | 85.2% | -31.3% (active) | 104% | 63.2% | 50.7% | 43.1% | 116% | 91.4% | 18.6% | 43.9% | 86.7% | 87.8% | 2.94% (active) | 113%
11 | CN1CCCN(Cc2ccc(C(=O)Nc3cccc(Nc4ccc5c(O)cccc5n4)c3)cc2C(F)(F)F)CC1 | -44.5% (active) | 11.5% | -95.9% (active) | -75.6% (active) | -55.6% (active) | -91% (active) | -98.3% (active) | -81.3% (active) | -84.7% (active) | -55.6% (active) | -55.2% (active) | 13.9% | -81.2% (active) | -65.7% (active) | 2.18% (active) | -100% (active) | -94.8% (active) | -95.5% (active) | -100% (active)
12 | COc1ccc(C(=O)/C=C/c2ccc(Cl)c(C(F)(F)F)c2)cc1S(N)(=O)=O | -20.9% (active) | 5.18% (active) | -97.9% (active) | -100% (active) | -40.5% (active) | -100% (active) | -100% (active) | -78.2% (active) | -87.5% (active) | -99.9% (active) | -76.9% (active) | -33.7% (active) | -100% (active) | -68.7% (active) | -48.2% (active) | -89.4% (active) | -98.7% (active) | -91.4% (active) | -100% (active)
13 | CCOc1ccc(/C=N/NC(=O)Cn2nc(Cc3ccccc3)c3onc(C)c3c2=O)cc1 | 30.6% | 75% | -11.8% (active) | 9.5% (active) | -9.54% (active) | 10.8% | -47.2% (active) | 66.2% | 57.6% | 63.1% | 42% | -23.7% (active) | -3.49% (active) | -21.4% (active) | 22.5% | 68.3% | 36.9% | 14.2% | 54.3%
14 | COc1cnc2c(c1)C(=O)c1c-2n(CCCNCCO)c(=O)c2cc(OC)c(OC)cc12 | 15.6% | 26.8% | 49% | 19.2% | 44% | 6.94% (active) | -52.7% (active) | 68.3% | 23.1% | 32.3% | 12.1% | 59.6% | 18.7% | 20.8% | 43.2% | 12% | -2.88% (active) | -78% (active) | 70.2%
15 | Brc1ccc(N/N=C/c2c[nH]c3ccccc23)nc1 | 37.7% | 11.7% | 64.1% | -26% (active) | 21.4% | 25.3% | 21% | 70.8% | 14.3% | 8.57% (active) | 14% | 26.7% | 43.9% | 19.9% | 20% | 51.8% | 54.8% | -2.43% (active) | 63.6%
16 | O=C(CSc1nnc(-c2ccc3nc(-c4ccccc4)[nH]c3c2)o1)Nc1ccc(Cl)cc1 | 73.6% | 16.7% | 44% | 27.4% | 59.6% | -14.9% (active) | 23.4% | 75.3% | 39.7% | 15.7% | 17.4% | 66.1% | 63.9% | 48.9% | 43.3% | 15.3% | 34.3% | -2.86% (active) | 41.8%
